{"source": "PubChem BioAssay (NCATS)", "note": "Results filed as inconclusive are left out. Unmarked numbers belong to inactive results. Activity calls are given as the source filed them. Calls follow the shape of the dose curve; as a rule, active = well fitted cell-killing curve with a large enough effect; inconclusive = small, poorly fitted or top-dose-only effect; inactive = no such curve, though single readings can be large or run the other way. % is scaled to controls: 0 for no effect and ±100 for the full control effect; potency is read from the fitted curve at half-maximal effect.", "data": [{"test": "qHTS of pediatric cancer cell lines to identify multiple opportunities for drug repurposing: Primary screen for Saos-2 cells (AID 1347097); also: nearly all actives have a fitted effect of over 40% in size", "conditions": "Saos-2 viability, CellTiter-Glo ATP luminescence, 48 h; series mostly up to 46 µM; activity change, negative = cytotoxic: at the top concentration", "description": "Drug repurposing or repositioning has been offered as a strategy for drug development in oncology programs. This approach has special potential for childhood cancers and other rare or orphan diseases, where the expected return on new drug development has been a disincentive to pharmaceuticals. […] In this project we exploit the poly-pharmacology of drugs to discover new indications via phenotypic screening of a panel of 19 well-characterized cell lines derived from solid tumors seen in children and adolescents. The goal is to identify approved drugs with previously unrecognized anticancer properties that has the potential to reveal new mechanisms and biological processes involved in carcinogenesis or drug resistance. We employed a titration-based paradigm (quantitative high-throughput screening or qHTS), where all compounds were tested at multiple concentrations for their effect on cell viability. Concentration-response curves (CRCs) were derived directly from the primary screen, and both potency and efficacy values were used to identify compounds with robust bioactivity profiles. We screened the NIH Chemical Genomics Center (NCGC) Pharmaceutical Collection (NPC) and Mechanism Interrogation Plate (MIPE) small molecule collections of approved and investigational compounds against these cell lines; and measured metabolically active cells after 48 hours of compound treatment as a proxy for cell viability. […] Assay Submitter: Nathalia J. Martinez, National Center for Advancing Translational Sciences, National Institutes of Health, Rockville, MD, USA; email: natalia.martinez@nih.gov Shen, M et al. Quantitative high-throughput phenotypic screening of pediatric cancer cell lines identifies multiple opportunities for drug repurposing. Oncotarget 2017 Dec 19;9(4):4758-4772. PMID 29435139.\nThe cells were obtained from University of North Carolina (UNC), Pediatric Preclinical Testing Program (PPT), and Coriell Institute (CI). qHTS cell viability assay: Cells were assayed in growth media at a density of 500-1,000 cells/well. Five microliters of cells were dispensed into 1,536-well, white, solid-bottom, TC-treated plates (Greiner Bio One) using a multidrop dispenser and incubated at 37 degrees C, 5% CO2, under a humidified atmosphere for 5 hours. Twenty-three nanoliters of compounds and controls (neutral control DMSO or positive control bortezomib at final concentration of 2.3 µM) were subsequently transferred by Kalypsys pintool. For primary screens, the MIPE collection was tested at 11-point dilutions (final concentrations range from 0.78 nM to 46 µM) and the NPC collection at 8-point dilutions (final concentrations range from 0.59 nM to 46 µM). Compounds tested in follow-up screens were assayed at 11-point dilutions. Cells were incubated for 48 hours, followed by addition of 3 µL of CellTiter-Glo (Promega). After a 15 min incubation at room temperature, samples were analyzed for luminescence intensity using a ViewLux High-throughput CCD imager equipped with clear filters.", "units": {"activity change, negative = cytotoxic": "%"}, "values": [{"molecule": "O=C(O)c1ccc(-c2c[nH]c3ncc(-c4ccccc4)cc23)cc1C1CCCC1", "activity change, negative = cytotoxic": -19.8}, {"molecule": "NS(=O)(=O)c1cccc2c1C(=O)c1cccc(O)c1C2=O", "Potency": "0.264 µM (active)"}, {"molecule": "CC(C)=CC[C@@H](O)C1=CC(=O)c2c(O)ccc(O)c2C1=O", "Potency": "18.7 µM (active)"}, {"molecule": "CCc1ccc(OCc2ccccc2C(=O)Nc2ccc3nc(C)cc(N)c3c2)cc1", "Potency": "14.8 µM (active)"}, {"molecule": "CCN(CC)CCNC(=O)c1ccc(N)cc1", "activity change, negative = cytotoxic": 27.5}, {"molecule": "O=c1cc(CN2CCOCC2)occ1OCCCCCSc1ccnc2cc(C(F)(F)F)ccc12", "Potency": "4.18 µM (active)"}, {"molecule": "CC=CCC=CCCC(=O)[C@H]1O[C@@H]1C(N)=O", "Potency": "18.7 µM (active)"}, {"molecule": "COc1ccc2c3c1OC1C[C@@H](O)C=C[C@@]31CCN(C)C2", "note": "(stereo not given in full)", "activity change, negative = cytotoxic": -2.64}, {"molecule": "C[C@@H](O)[C@H]1C(=O)N2C(C(=O)O)=C(S[C@@H]3CN[C@H](C(=O)N(C)C)C3)[C@H](C)[C@H]12", "Potency": "inactive"}, {"molecule": "O=c1cc(-c2ccccc2)oc2cc(O)cc(O)c12", "activity change, negative = cytotoxic": -26.7}, {"molecule": "CNC1CCC(N(Cc2cccc(-c3ccncc3)c2)C(=O)c2sc3c(F)ccc(F)c3c2Cl)CC1", "note": "(stereo not given)", "Potency": "18.7 µM (active)"}, {"molecule": "COc1cccc(-c2cc(=O)c3ccccc3o2)c1N", "activity change, negative = cytotoxic": 7.84}, {"molecule": "CCCCCCCCCCCC1=C(O)C(=O)C=C(O)C1=O", "Potency": "0.0372 µM (active)"}, {"molecule": "O=c1cc(-c2ccc(O)cc2)oc2cc(O)cc(O)c12", "Potency": "14.8 µM (active)"}, {"molecule": "CC(C)n1cnc2c(NCCCCCCNC(=O)OC(C)(C)C)nc(NCCO)nc21", "activity change, negative = cytotoxic": 0.196}, {"molecule": "CC(C)(C)COc1ccc(-n2cc(C(=O)O)cn2)cc1C#N", "activity change, negative = cytotoxic": 5.79}, {"molecule": "C[N+](C)(C)CCCCCC[N+](C)(C)C", "activity change, negative = cytotoxic": -3.15}, {"molecule": "OC[C@@H](O)[C@H](O)[C@H](O)[C@@H](O)CO", "Potency": "inactive"}, {"molecule": "CC1(C)CCC(CN2CCN(c3ccc(C(=O)NS(=O)(=O)c4ccc(NCC5CCOCC5)c([N+](=O)[O-])c4)c(Oc4cnc5[nH]ccc5c4)c3)CC2)=C(c2ccc(Cl)cc2)C1", "Potency": "14.8 µM (active)"}, {"molecule": "CC(=O)Nc1ccc([C@H](C)C(=O)Nc2ncc(C(C)C)s2)cc1", "Potency": "4.18 µM (active)"}, {"molecule": "CC(C)[C@H](CO)Nc1nc(Nc2ccc(C(=O)O)c(Cl)c2)c2ncn(C(C)C)c2n1", "Potency": "18.7 µM (active)"}, {"molecule": "N#Cc1ccc(NC(=O)Nc2ccccc2Br)c2n[nH]nc12", "activity change, negative = cytotoxic": -6.69}, {"molecule": "N#CC(=C(N)Sc1ccccc1N)C(C#N)=C(N)Sc1ccccc1N", "Potency": "29.6 µM (active)"}, {"molecule": "O=C(Nc1cccc(Br)c1)c1cccc(S(=O)(=O)N2CCCCCC2)c1", "Potency": "16.6 µM (active)"}, {"molecule": "OC[C@H]1O[C@@H](n2cnc3c2NC=NC[C@@H]3O)C[C@H]1O", "activity change, negative = cytotoxic": 17.6}, {"molecule": "CO[C@H]1C[C@@H]2CC[C@@H](C)[C@@](O)(O2)C(=O)C(=O)N2CCCC[C@@H]2C(=O)O[C@H]([C@H](C)C[C@@H]2CC[C@H](OC(=O)C(C)(CO)CO)[C@H](OC)C2)CC(=O)[C@H](C)C=C(C)[C@@H](O)[C@@H](OC)C(=O)[C@H](C)C[C@H](C)C=CC=CC=C1C", "Potency": "16.6 µM (active)"}, {"molecule": "NC1=N[C@@]2(c3cc(NC(=O)c4ccc(F)cn4)ccc3F)COC[C@@H]2CS1", "Potency": "0.372 µM (active)"}, {"molecule": "O=C1Nc2ccc(Cl)cc2C(C#CC2CC2)(C(F)(F)F)O1", "note": "(stereo not given)", "Potency": "20.9 µM (active)"}, {"molecule": "CC(=O)N[C@@H](CS)C(=O)O", "activity change, negative = cytotoxic": 37.5}, {"molecule": "CCN1CCC[C@H]1CNC(=O)c1cc(S(N)(=O)=O)ccc1OC", "activity change, negative = cytotoxic": 7.54}, {"molecule": "OC[C@H]1O[C@@H](Oc2cc(O)cc(C=Cc3ccc(O)cc3)c2)[C@H](O)[C@@H](O)[C@H]1O", "activity change, negative = cytotoxic": -5.74}, {"molecule": "O=C(O)c1cc(-c2ccccc2)nc2ccccc12", "activity change, negative = cytotoxic": 1.41}, {"molecule": "C[C@H]1[C@H](NC(=O)C(=NOC(C)(C)C(=O)O)c2csc(N)n2)C(=O)N1S(=O)(=O)O", "activity change, negative = cytotoxic": 18.1}, {"molecule": "COC(=O)C1=CO[C@@H](O)[C@@H]2C(CO)=CC[C@@H]12", "activity change, negative = cytotoxic": -18.7}, {"molecule": "NC1CCC(Nc2nc(Nc3ccc(C(=O)N4CCCCC4)cc3)c3ncn(-c4cccc(F)c4)c3n2)CC1", "note": "(stereo not given)", "activity change, negative = cytotoxic": 11.1}, {"molecule": "C[C@@H]1CCN(C(=O)CC#N)C[C@H]1N(C)c1ncnc2[nH]ccc12", "activity change, negative = cytotoxic": -20.6}, {"molecule": "NC[C@@H]1O[C@@H](O[C@H]2[C@@H](O)[C@H](O[C@@H]3[C@@H](O)[C@@H](N)C[C@H](N)[C@H]3O[C@H]3O[C@H](CN)[C@@H](O)[C@@H](O)[C@H]3N)O[C@H]2CO)[C@H](N)[C@@H](O)[C@@H]1O", "activity change, negative = cytotoxic": -1.49}, {"molecule": "O=c1c(-c2ccc(O)cc2)coc2cc(OC3O[C@H](CO)[C@H](O)[C@H](O)[C@H]3O)cc(O)c12", "note": "(stereo not given in full)", "activity change, negative = cytotoxic": -27.4}, {"molecule": "CC(=O)OC1C(C)OC(Oc2c(-c3ccc(O)cc3)oc3cc(O)cc(O)c3c2=O)C(O)C1OC(C)=O", "note": "(stereo not given)", "Potency": "18.7 µM (active)"}, {"molecule": "CC(C)OC(=O)C(C)(C)Oc1ccc(C(=O)c2ccc(Cl)cc2)cc1", "activity change, negative = cytotoxic": -27.1}]}]}
